# Compound activity as filed in PubChem BioAssay.
# ROS inducer = inducers of reactive oxygen species in cancer cells; ROS induction (% of piperlongumine), % at 10 µM; U2OS ROS induction, H2DCF-DA fluorescence; 46,000 tested, 2% active; AID 624156; in the data active = ROS induction above about 79%, passing the limit was not always enough;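 note: 0% = DMSO vehicle median and 100% = reference compound median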
# Starred values were filed as active, the others as inactive. The sample as a whole holds a higher share of hits than the screen did.
SMILES,ROS inducer
COCCOC(=O)N1C(=O)[C@@]2(c3cc(C#CCC(C(=O)OC)C(=O)OC)ccc31)[C@H](c1ccccc1OCCO)N1[C@H](c3ccccc3)[C@H](c3ccccc3)OC(=O)[C@H]1[C@@H]2C(=O)Nc1nc2ccccc2s1,11.7
Cc1ccc(NS(=O)(=O)CC23CCC(CC2=O)C3(C)C)cc1 (configuration not stated),-13.9
C[C@@H]1CN([C@H](C)CO)C(=O)c2cccc(NC(=O)Nc3cccc4ccccc34)c2O[C@@H]1CN(C)S(=O)(=O)c1ccc(F)cc1,8.2
CCN(CC)c1cc(-c2cccs2)nc(SCC(=O)c2cccs2)c1C#N,219.9*
C[C@H](CO)N1C[C@H](C)[C@H](CN(C)Cc2ccc(Cl)c(Cl)c2)Oc2ccc(NS(=O)(=O)c3ccc(Cl)cc3)cc2CC1=O,5.6
COc1ccc(S(=O)(=O)Nc2ccc3c(c2)C(=O)N([C@@H](C)CO)C[C@H](C)[C@@H](CN(C)Cc2ccc(-c4ccccc4)cc2)O3)cc1,127.9*
COc1ccccc1Nc1ncnc2c1cnn2-c1ccccc1,36.4
CC(C)(Oc1ccc(Cl)cc1)C(=O)NC1CCCCNC1=O (configuration not stated),-10.0
N#CCCN1c2ccccc2Sc2ccc(Cl)cc21,-2.3
Cc1nn(CCCC(=O)N2CCCC2)c(=O)c2c1sc1ccccc12,7.7
C[C@@H]1CN([C@H](C)CO)C(=O)c2cc(NC(=O)CCC(F)(F)F)ccc2O[C@H]1CN(C)Cc1ccc(-c2ccccc2)cc1,38.3
O=C(CCn1nc(-c2ccccc2)ccc1=O)NCCc1ccccc1,-4.9
CC(C)(C)NC(=O)Nc1ccc2ccccc2c1,3.6
COc1ccc(C)cc1N(CC(=O)Nc1cccc(Cl)c1Cl)S(C)(=O)=O,85.4*
COC(=O)c1ccccc1NC(=O)c1ccc(Cn2cc(Cl)cn2)cc1,22.0
COc1ccc(C#Cc2cnc3c(c2)C(=O)N([C@H](C)CO)C[C@H](C)[C@H](CN(C)Cc2cccc(C(F)(F)F)c2)O3)cc1OC,60.4
CCc1ccc2ncc(S(=O)(=O)c3ccccc3)c(N3CCCCC3)c2c1,34.3
O=C(Cn1ccc2ccccc21)Nc1cccc(C(F)(F)F)c1,-8.0
Cc1cccc(N2CCC(N=CN3CCOCC3)=N2)c1,-21.3
C[C@H]1CN([C@@H](C)CO)C(=O)Cc2cc(NS(=O)(=O)c3ccc(Cl)cc3)ccc2O[C@H]1CN(C)Cc1ccc(Cl)c(Cl)c1,1.5
CCN(Cc1ccccc1)C(=O)Cn1ncc2c3ccccc3n(Cc3c(C)cc(C)cc3C)c2c1=O,9.1
CC(C)CN(CC(C)C)c1nnc(NC(=O)c2csc3c2CCCC3)s1,-3.4
Cc1cccc(CN(C)C[C@@H]2Oc3ncc(-c4cccc(C(F)(F)F)c4)cc3C(=O)N([C@H](C)CO)C[C@@H]2C)c1,103.6*
C[C@@H]1CN([C@@H](C)CO)C(=O)c2cccc(NC(=O)Nc3ccc(F)cc3)c2O[C@H]1CN(C)Cc1ccc2c(c1)OCO2,114.7*
C[C@H](CO)N1C[C@H](C)[C@H](CN(C)Cc2ccc(Oc3ccccc3)cc2)Oc2c(NC(=O)c3cnccn3)cccc2C1=O,34.2
SMILES,ROS inducer
O=C(/C=C/c1ccccc1)Nc1ncnc2sc3c(c12)CCC3,26.3
O=C(CCCCC(=O)N/N=C/c1ccc(O)c(O)c1O)NO,2.3
C[C@H](CO)N1C[C@H](C)[C@H](CN(C)S(=O)(=O)c2cccs2)Oc2ncc(C#Cc3ccc(F)cc3)cc2C1=O,11.1
Cc1cc(I)ccc1NC(=O)CN(c1cccc(F)c1)S(C)(=O)=O,46.2
CNC[C@@H]1Oc2ccc(NS(=O)(=O)c3c(C)noc3C)cc2CC(=O)N([C@H](C)CO)C[C@H]1C,99.2*
CC1CCCC(NC(=O)C2CCC(Cn3c(=O)[nH]c4ccccc4c3=O)CC2)C1C (configuration not stated),-2.5
CCCCS(=O)CSc1nc(-c2cccs2)cc(-c2ccccc2)c1C#N (configuration not stated),17.6
Cc1ccc(NS(=O)(=O)c2cc(C(=O)Nc3ccccc3C(=O)N3CCCC3)ccc2Cl)cc1C,-5.7
CN(Cc1ccccc1)C(=O)c1cccs1,-11.8
C[C@H](CO)N1C[C@H](C)[C@@H](CN(C)Cc2ccc(Oc3ccccc3)cc2)Oc2c(NC(=O)Nc3ccc(F)cc3)cccc2C1=O,82.0*
C[C@H](CO)N1C[C@H](C)[C@H](CN(C)C(=O)Nc2ccc(F)cc2)Oc2ncc(-c3cccc(F)c3)cc2C1=O,74.8
COCCOC(=O)N1C(=O)[C@@]2(c3ccccc31)[C@H](C(=O)NC[C@H](O)c1ccccc1)[C@H]1C(=O)O[C@H](c3ccccc3)[C@H](c3ccccc3)N1[C@@H]2c1ccc(OCCO)cc1,83.8*
[N-]=[N+]=NCc1ccccc1C[C@@]1(C(=O)N2CCCCC2)N=C(c2ccc(OCCCO)cc2)O[C@@H]1c1ccccc1,53.1
Cc1ccc(CSc2nc3ccccc3c(=O)n2CCc2ccccc2)cc1,17.1
O=C(N/N=C/c1ccc([N+](=O)[O-])s1)c1ccccn1,52.5
Cc1noc(C)c1S(=O)(=O)Nc1cccc2c1O[C@@H](CN(C)S(=O)(=O)c1ccc(Cl)cc1)[C@@H](C)CN([C@H](C)CO)C2=O,24.2
Cc1ccc2cc3c(nc2c1)N(c1ccc(C(=O)NCc2ccco2)cc1)CC3,17.8
Cc1noc(C)c1NC(=O)N(C)C[C@@H]1Oc2c(NC(=O)Nc3ccc4c(c3)OCO4)cccc2C(=O)N([C@H](C)CO)C[C@@H]1C,-4.7
Cc1ccc(S(=O)(=O)Nc2cccc3c2O[C@H](CN(C)C(=O)Nc2ccc(C(F)(F)F)cc2)[C@H](C)CN([C@H](C)CO)C3=O)cc1,33.6
CSc1ccc(/C=N/n2nnnc2Nc2ccccc2)cc1,7.3
COc1ccc(NC(=O)N(C)C[C@@H]2Oc3ccc(NC(=O)c4ccncc4)cc3CC(=O)N([C@H](C)CO)C[C@H]2C)cc1,93.7*
CCC(Sc1nnnn1-c1ccccc1)C(=O)Nc1sc2c(c1C#N)CCCC2 (configuration not stated),95.3*
COCCOC(=O)N1C(=O)[C@@]2(c3cc(C#Cc4ccc(OC)cc4)ccc31)[C@H](C(=O)NC[C@H](O)c1ccccc1)[C@H]1C(=O)O[C@H](c3ccccc3)[C@H](c3ccccc3)N1[C@@H]2c1ccc(OCCO)cc1,12.9
O=C(NC12CC3CC(CC(C3)C1)C2)C1CCCN1S(=O)(=O)c1ccccc1 (configuration not stated),13.4
COCCOC(=O)N1C(=O)[C@@]2(c3cc(C#CCC(C(=O)OC)C(=O)OC)ccc31)[C@H](C(=O)N1CCc3cc(OC)c(OC)cc3C1)[C@H]1C(=O)O[C@H](c3ccccc3)[C@H](c3ccccc3)N1[C@@H]2c1ccc(O)cc1,0.8
C[C@H](CO)N1C[C@H](C)[C@H](CN(C)C(=O)Nc2ccccc2)Oc2ncc(-c3cc4ccccc4o3)cc2C1=O,153.1*
CC(C)OC(=O)CSc1nc(-c2cccs2)cc(C(F)(F)F)c1C#N,68.3
